High-throughput results deposited in PubChem BioAssay by several laboratories.
tim23-1 inh: inhibits growth of tim23-1 mutant yeast; S. cerevisiae tim23-1 growth, BacTiter-Glo luminescence, 24 h; inhibition, % at 20 µM; 330,000 tested, 1.3% active; AID 463212;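 active = growth inhibition of the mutant yeast at or above 50%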;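 also: temperature-sensitive mutant grown at 25 °C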
Beta2AR agonist: human beta-2 adrenergic receptor agonism by FAP; P07550; Am2.2-beta2AR cells, FAP receptor internalization, flow cytometry; 340,000 tested, 0.43% active; response, % (concentration not given with the values); AID 504454;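 active = response above a set limit, near 3 SD of response in nonfluorescent compounds, cut at about 42% in these data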
Target sequence (P07550 whole entry, looked up): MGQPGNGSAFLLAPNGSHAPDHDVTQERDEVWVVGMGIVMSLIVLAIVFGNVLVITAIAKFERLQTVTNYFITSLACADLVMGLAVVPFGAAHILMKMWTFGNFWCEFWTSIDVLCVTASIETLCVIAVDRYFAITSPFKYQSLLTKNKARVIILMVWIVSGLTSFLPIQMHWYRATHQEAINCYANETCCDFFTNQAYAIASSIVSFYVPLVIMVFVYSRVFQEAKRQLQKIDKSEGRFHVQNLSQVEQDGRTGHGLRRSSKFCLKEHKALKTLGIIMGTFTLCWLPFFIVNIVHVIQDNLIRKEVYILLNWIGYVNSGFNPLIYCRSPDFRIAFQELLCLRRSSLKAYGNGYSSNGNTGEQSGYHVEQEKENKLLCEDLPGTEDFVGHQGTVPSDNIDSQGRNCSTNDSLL
PfHsp90 set2: reduces growth (ATP signal) of yeast expressing P. falciparum Hsp90 | inhibition, % at 9.4 µM | S. cerevisiae expressing PfHsp90, BacTiter-Glo ATP, 48 h; yeast lacking PDR1 and PDR3 efflux regulators | 310,000 tested, 0.32% active;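 active = every replicate shows inhibition above about 80%, whatever the replicate mean, limit read from the data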
tim10-1 inh: inhibits growth of tim10-1 mutant yeast; S. cerevisiae tim10-1 ts strain growth, BacTiter-Glo, 24 h; 330,000 tested, 2.2% active; inhibition, % at 20 µM;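 active = inhibition of at least 40%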;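 also: mutant grown at 25 °C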
TIM10 inh: TIM10 yeast growth inhibition | S. cerevisiae TIM10 strain growth, BacTiter-Glo luminescence, 24 h | inhibition, % at 10 µM | 330,000 tested, 1.4% active | AID 463195;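 active = inhibition of 40% or more at the single tested concentration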;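 also: wild-type TIM10 isogenic control strain grown at permissive 25 °C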
tim10-1 conf: confirmation of tim10-1 mutant yeast growth inhibitors; shares compounds with tim10-1 inh; S. cerevisiae tim10-1 ts strain growth, BacTiter-Glo, 24 h; inhibition, % at 20 µM; 7,400 tested, 56% active;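 active = inhibition of yeast growth at or above a set limit in either of two repeat tests at 20 µM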;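 also: tim10-1 mutant grown at permissive 25 °C to find synthetic lethal compounds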
A number is an active result; – = inactive; · = not tested or not shown. This is a sample that favours compounds with a hit; in the whole collection about 3.8% have one here.

SMILES	tim23-1 inh	Beta2AR agonist	PfHsp90 set2	tim10-1 inh	TIM10 inh	tim10-1 conf
CCOc1cc(N2CCOCC2)c(OCC)cc1NC(=O)COC(=O)CCOc1ccc(C)cc1	–	–	–	41.1	–	28.8
Cc1ccc(-c2nnc(NCc3ccccc3)c3ccccc23)cc1	–	–	–	–	–	·
CS(=O)(=O)N1CCN(c2nnc(-c3ccccc3)c3ccccc23)CC1	–	–	–	–	–	·
COc1ccc(-n2c(C)cc(C(=O)COC(=O)Cn3cnc4ccccc43)c2C)cc1	–	–	–	52.9	–	–
CC(OC(=O)C1CCN(S(=O)(=O)c2ccc(C(C)(C)C)cc2)CC1)C(=O)N(C)C1CCCCC1 (stereo unspecified)	·	–	–	·	·	·
COc1ccc(S(=O)(=O)n2cccc2)cc1	–	–	·	–	–	·
O=C(COC(=O)C1CC1)NCCc1ccc(Cl)cc1	–	–	·	–	–	·
C/C(=N\NC(=S)Nc1c(C)cccc1C)c1ccc(O)cc1	–	–	–	–	–	·
COc1ccc(-n2c(C)nc3c(cnn3-c3ccc(Cl)cc3)c2=O)cc1	–	–	–	40.9	–	–
COc1ccc(OCCCC(=O)ON=C(N)c2ccccc2C)cc1	–	–	–	44.1	–	55.9
O=C(N/N=C/c1ccccc1F)c1ccccc1OCc1ccccc1	–	–	–	–	–	·
COc1cccc(-c2nn3c(-c4ccccn4)nnc3s2)c1	–	–	·	58	–	54
Cc1cc(-c2nc3ccccc3o2)c2ccccc2n1	–	–	·	40.8	–	–
CC(C)(C)OC(=O)C[C@H]1C/C=C\C[C@@H](CC(=O)NCCO)C(=O)N[C@H](Cc2ccccc2)COC1=O	–	–	–	–	–	·
O=Cc1ccc(OC(=O)Cc2ccc(F)cc2)cc1	–	·	·	–	–	·
CCOC(=O)Cc1csc2nc3sc(C)c(C)c3c(=O)n12	–	–	–	43	–	–
C/C(=N\Nc1cc(C(F)(F)F)ccc1Cl)c1ccccc1O	–	–	–	46.7	–	38.3
COc1ccc(C2=NOC(C(=O)N3CCCc4ccccc43)C2)cc1 (stereo unspecified)	–	–	–	–	–	·
Cc1cc(N2CCOCC2)nc2ccc(NC(=S)NCCC(C)C)cc12	–	–	–	43.7	–	28.5
O=C1CCNc2ccc(-c3ccccc3)cc21	–	–	–	–	–	·
S=C(Nc1ccc(Br)cc1)Nc1ccc2c(c1)OCCO2	–	–	–	44.9	–	–
Cc1ccc(NC(=O)c2ccc3c(c2)C(=O)N(Cc2cccnc2)C3=O)c(C)c1	–	–	–	–	–	·
COc1cc(C)ccc1OCc1cc(C(=O)N2CCC(c3ccc(F)cc3)C2)no1 (stereo unspecified)	–	–	–	41	–	27
CCOC(=O)c1sc(NC(=O)C2CC2)cc1C	–	–	–	54.5	–	–
CC(=O)c1cccc(NC(=S)NC(=O)c2cccc(Cl)c2)c1	–	–	–	44.9	–	–
SMILES	tim23-1 inh	Beta2AR agonist	PfHsp90 set2	tim10-1 inh	TIM10 inh	tim10-1 conf
CSc1nc(S(C)(=O)=O)nc2[nH]c(=O)[nH]c12	·	–	·	·	·	·
C=CCOc1ccc(CN(C)CC(O)COc2cccc3ccccc23)cc1 (stereo unspecified)	–	–	–	–	–	·
O=C(CSc1nc2cc(Cl)ccc2s1)c1ccco1	–	–	–	43.0	–	37.5
CCN(CC)CCNc1ncnc2c1[nH]c1ccc(OC)cc12	–	·	·	–	–	·
O=C(O)CC(Sc1n[nH]c(=S)s1)C(=O)O (stereo unspecified)	–	–	–	–	–	·
COc1ccc(CC(=O)N/N=C/c2ccc(Cl)s2)cc1OC	–	–	–	49.5	–	–
CC1(c2ccccc2)NC(=O)N(CC(=O)Nc2ccccc2N2CCCCC2)C1=O (stereo unspecified)	–	–	·	–	–	·
COC(=O)C1=C(C)NC(C)=C(C(=O)O[C@@H]2CCCN(Cc3ccccc3)C2)[C@@H]1c1cccc([N+](=O)[O-])c1	–	–	–	45	–	–
COc1ccc(-c2nnc3sc(-c4ccccn4)nn23)cc1	–	·	·	44	–	–
Cc1cnn(-c2cc(Oc3ccccc3)ncn2)c1	–	–	–	48.9	–	–
Cc1nc2ccc(Nc3nc4cc(S(=O)(=O)N5CCOCC5)ccc4o3)cc2s1	–	–	–	45	–	34
CCN(CC)CCN(Cc1cc2cccc(C)c2[nH]c1=O)C(=S)Nc1ccccc1	–	–	–	–	–	·
CCCCCc1ccc(OCCCC[n+]2cccc(C)c2)c(CCCCC)c1	–	–	–	–	–	·
